Experimental data as given in PubChem BioAssay AID1159580 (chemical genetic matrix, 2015).
Hit rate of the full screen: of about 5,500 compounds, about 2,000 (36%) were called active. Inconclusive results (about 18%) are left out. The list shows a part of the results. A number with no mark means an inactive call. No stated cut-off is given here; in the data, active means normalized growth mostly below about 0.91 (no sharp cut-off); inconclusive means no clear call, values can overlap the other calls; inactive means mostly above about 0.92.

Assay: chemical genetic growth profiling, strain panel (AID 1159580);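 further: tested at 20 µM; growth read once vehicle control cultures reached saturation at 30 °C; 1 = growth at the plate median or of vehicle wells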
Settings: S. cerevisiae deletion strains, growth OD

Question: For COc1ccc(-c2cc(=O)c3c(O)c(OC)c(OC)c(OC)c3o2)cc1OC, which normalized growth (locus YAL021C, strain ccr4, stronger effect = lower value) is on record?
Answer: The normalized growth was 0.997.

Question: What about the normalized growth (locus YAL026C, strain drs2, stronger effect = lower value) of the same compound?
Answer: The normalized growth was 0.974.

Question: What about the normalized growth (locus YAL030W, strain snc1, stronger effect = lower value) of the same compound?
Answer: The normalized growth was 0.995.

Question: What about the normalized growth (locus YBL061C, strain skt5, stronger effect = lower value) of the same compound?
Answer: Its normalized growth is 0.991.

Question: What about the normalized growth (locus YBR009C, strain hhf1, stronger effect = lower value) of the same compound?
Answer: The normalized growth was 0.965.

Question: What about the normalized growth (locus YBR023C, strain chs3, stronger effect = lower value) of the same compound?
Answer: Its normalized growth is 1.

Question: What about the normalized growth (locus YBR171W, strain sec66, stronger effect = lower value) of the same compound?
Answer: The normalized growth was 0.994.

Question: And the normalized growth (locus YBR231C, strain swc5, stronger effect = lower value)?
Answer: Its normalized growth is 0.976.

Question: And the normalized growth (locus YBR279W, strain paf1, stronger effect = lower value)?
Answer: Its normalized growth is 0.995.

Question: What about the normalized growth (locus YCL011C, strain gbp2, stronger effect = lower value) of the same compound?
Answer: The normalized growth was 0.989.

Question: And the normalized growth (locus YCL016C, strain dcc1, stronger effect = lower value)?
Answer: Its normalized growth is 0.996.

Question: What about the normalized growth (locus YCL069W, strain vba3, stronger effect = lower value) of the same compound?
Answer: Its normalized growth is 1.01.

Question: What about the normalized growth (locus YCR088W, strain abp1, stronger effect = lower value) of the same compound?
Answer: The normalized growth was 0.997.

Question: What about the normalized growth (locus YDL005C, strain med2, stronger effect = lower value) of the same compound?
Answer: Its normalized growth is 0.998.

Question: What about the normalized growth (locus YDL040C, strain nat1, stronger effect = lower value) of the same compound?
Answer: Its normalized growth is 1.02.

Question: What about the normalized growth (locus YDR001C, strain nth1, stronger effect = lower value) of the same compound?
Answer: Its normalized growth is 1.

Question: And the normalized growth (locus YDR069C, strain doa4, stronger effect = lower value)?
Answer: The normalized growth was 0.972.

Question: And the normalized growth (locus YDR137W, strain rgp1, stronger effect = lower value)?
Answer: Its normalized growth is 1.2 [resistant] (active).

Question: What about the normalized growth (locus YDR159W, strain sac3, stronger effect = lower value) of the same compound?
Answer: Its normalized growth is 0.967.

Question: What about the normalized growth (locus YDR195W, strain ref2) of the same compound?
Answer: The normalized growth was 1.03.

Question: What about the normalized growth (locus YDR297W, strain sur2, stronger effect = lower value) of the same compound?
Answer: Its normalized growth is 0.988.

Question: What about the normalized growth (locus YDR334W, strain swr1, stronger effect = lower value) of the same compound?
Answer: Its normalized growth is 1.

Question: What about the normalized growth (locus YDR335W, strain msn5, stronger effect = lower value) of the same compound?
Answer: The normalized growth was 1.

Question: And the normalized growth (locus YDR392W, strain spt3, stronger effect = lower value)?
Answer: The normalized growth was 0.867.

Question: And the normalized growth (locus YEL003W, strain gim4, stronger effect = lower value)?
Answer: The normalized growth was 0.994.

Question: What about the normalized growth (locus YEL037C, strain rad23, stronger effect = lower value) of the same compound?
Answer: Its normalized growth is 0.997.

Question: And the normalized growth (locus YEL061C, strain CIN8 (second series), stronger effect = lower value)?
Answer: The normalized growth was 1.02.

Question: What about the normalized growth (locus YER015W, strain faa2, stronger effect = lower value) of the same compound?
Answer: Its normalized growth is 0.989.

Question: And the normalized growth (locus YER016W, strain bim1, stronger effect = lower value)?
Answer: Its normalized growth is 1.04.

Question: What about the normalized growth (locus YER111C, strain swi4, stronger effect = lower value) of the same compound?
Answer: Its normalized growth is 0.987.

Question: What about the normalized growth (locus YER155C, strain BEM2 (second series), stronger effect = lower value) of the same compound?
Answer: Its normalized growth is 0.939.

Question: And the normalized growth (locus YFR010W, strain ubp6, stronger effect = lower value)?
Answer: Its normalized growth is 0.997.

Question: And the normalized growth (locus YGL167C, strain pmr1, stronger effect = lower value)?
Answer: Its normalized growth is 0.992.

Question: What about the normalized growth (locus YGL173C, strain kem1, stronger effect = lower value) of the same compound?
Answer: Its normalized growth is 0.991.

Question: And the normalized growth (locus YGL227W, strain vid30, stronger effect = lower value)?
Answer: Its normalized growth is 0.99.

Question: And the normalized growth (locus YGL240W, strain doc1, stronger effect = lower value)?
Answer: Its normalized growth is 0.983.

Question: What about the normalized growth (locus YGL253W, strain hxk2, stronger effect = lower value) of the same compound?
Answer: Its normalized growth is 0.951.

Question: And the normalized growth (locus YHR013C, strain ard1, stronger effect = lower value)?
Answer: The normalized growth was 1.01.

Question: And the normalized growth (locus YHR027C, strain rpn1, stronger effect = lower value)?
Answer: The normalized growth was 1.

Question: What about the normalized growth (locus YHR030C, strain SLT2, stronger effect = lower value) of the same compound?
Answer: The normalized growth was 0.961.

Question: What about the normalized growth (locus YHR079C, strain IRE1, stronger effect = lower value) of the same compound?
Answer: The normalized growth was 0.949.

Question: And the normalized growth (locus YHR142W, strain chs7, stronger effect = lower value)?
Answer: The normalized growth was 0.953.

Question: What about the normalized growth (locus YJL092W, strain hpr5, stronger effect = lower value) of the same compound?
Answer: The normalized growth was 1.

Question: And the normalized growth (locus YJL095W, strain BCK1 (second series), stronger effect = lower value)?
Answer: Its normalized growth is 0.992.

Question: And the normalized growth (locus YJL095W, strain BCK1, stronger effect = lower value)?
Answer: Its normalized growth is 1.01.

Question: And the normalized growth (locus YJL115W, strain asf1, stronger effect = lower value)?
Answer: Its normalized growth is 0.996.

Question: What about the normalized growth (locus YJL129C, strain trk1, stronger effect = lower value) of the same compound?
Answer: The normalized growth was 0.949.

Question: What about the normalized growth (locus YJL154C, strain vps35, stronger effect = lower value) of the same compound?
Answer: Its normalized growth is 0.998.

Question: And the normalized growth (locus YJL164C, strain tpk1, stronger effect = lower value)?
Answer: The normalized growth was 0.995.

Question: And the normalized growth (locus YJL166W, strain qcr8, stronger effect = lower value)?
Answer: Its normalized growth is 0.974.

Question: And the normalized growth (locus YJL187C, strain SWE1, stronger effect = lower value)?
Answer: Its normalized growth is 0.989.

Question: And the normalized growth (locus YJR066W, strain TOR1, stronger effect = lower value)?
Answer: Its normalized growth is 0.914.

Question: And the normalized growth (locus YKL160W, strain elf1, stronger effect = lower value)?
Answer: The normalized growth was 0.994.

Question: And the normalized growth (locus YKR026C, strain gcn3, stronger effect = lower value)?
Answer: Its normalized growth is 0.995.

Question: What about the normalized growth (locus YKR091W, strain srl3, stronger effect = lower value) of the same compound?
Answer: Its normalized growth is 1.03.

Question: What about the normalized growth (locus YLL001W, strain dnm1, stronger effect = lower value) of the same compound?
Answer: The normalized growth was 0.984.

Question: And the normalized growth (locus YLL026W, stronger effect = lower value)?
Answer: The normalized growth was 0.998.

Question: What about the normalized growth (locus YLL041C, strain sdh2, stronger effect = lower value) of the same compound?
Answer: Its normalized growth is 1.

Question: What about the normalized growth (locus YLR027C, strain aat2, stronger effect = lower value) of the same compound?
Answer: The normalized growth was 0.997.

Question: And the normalized growth (locus YLR113W, strain HOG1, stronger effect = lower value)?
Answer: The normalized growth was 1.

Question: And the normalized growth (locus YLR221C, strain rsa3, stronger effect = lower value)?
Answer: Its normalized growth is 0.943.

Question: And the normalized growth (locus YLR258W, strain gsy2, stronger effect = lower value)?
Answer: Its normalized growth is 1.

Question: What about the normalized growth (locus YLR262C, strain YPT6 (second series), stronger effect = lower value) of the same compound?
Answer: The normalized growth was 0.985.

Question: And the normalized growth (locus YLR320W, strain mms22, stronger effect = lower value)?
Answer: Its normalized growth is 0.975.

Question: And the normalized growth (locus YLR342W, strain FKS1, stronger effect = lower value)?
Answer: Its normalized growth is 1.

Question: And the normalized growth (locus YLR357W, strain rsc2, stronger effect = lower value)?
Answer: Its normalized growth is 0.972.

Question: What about the normalized growth (locus YLR370C, strain arc18, stronger effect = lower value) of the same compound?
Answer: The normalized growth was 0.986.

Question: And the normalized growth (locus YLR384C, strain iki3, stronger effect = lower value)?
Answer: Its normalized growth is 0.974.

Question: What about the normalized growth (locus YML120C, strain ndi1, stronger effect = lower value) of the same compound?
Answer: The normalized growth was 0.989.

Question: What about the normalized growth (locus YMR058W, strain fet3, stronger effect = lower value) of the same compound?
Answer: The normalized growth was 0.815 (active).

Question: What about the normalized growth (locus YMR125W, strain sto1, stronger effect = lower value) of the same compound?
Answer: Its normalized growth is 1.01.

Question: What about the normalized growth (locus YMR129W, stronger effect = lower value) of the same compound?
Answer: Its normalized growth is 1.01.

Question: And the normalized growth (locus YMR205C, strain PFK2, stronger effect = lower value)?
Answer: Its normalized growth is 1.

Question: And the normalized growth (locus YMR231W, strain pep5, stronger effect = lower value)?
Answer: Its normalized growth is 1.

Question: What about the normalized growth (locus YNL071W, strain lat1, stronger effect = lower value) of the same compound?
Answer: The normalized growth was 0.994.

Question: What about the normalized growth (locus YNL183C, strain NPR1, stronger effect = lower value) of the same compound?
Answer: Its normalized growth is 0.944.

Question: And the normalized growth (locus YNL209W, strain ssb2, stronger effect = lower value)?
Answer: The normalized growth was 0.998.

Question: And the normalized growth (locus YNL248C, strain rpa49, stronger effect = lower value)?
Answer: The normalized growth was 0.971.

Question: What about the normalized growth (locus YNL322C, strain KRE1 (second series), stronger effect = lower value) of the same compound?
Answer: The normalized growth was 1.

Question: What about the normalized growth (locus YNR049C, strain mso1, stronger effect = lower value) of the same compound?
Answer: The normalized growth was 1.01.

Question: What about the normalized growth (locus YOR001W, strain rrp6, stronger effect = lower value) of the same compound?
Answer: Its normalized growth is 0.94.

Question: What about the normalized growth (locus YOR070C, strain gyp1, stronger effect = lower value) of the same compound?
Answer: The normalized growth was 0.978.

Question: And the normalized growth (locus YOR080W, strain dia2, stronger effect = lower value)?
Answer: The normalized growth was 0.999.

Question: What about the normalized growth (locus YOR083W, strain WHI5, stronger effect = lower value) of the same compound?
Answer: The normalized growth was 0.991.

Question: What about the normalized growth (locus YOR106W, strain vam3, stronger effect = lower value) of the same compound?
Answer: The normalized growth was 0.954.

Question: What about the normalized growth (locus YOR231W, strain MKK1, stronger effect = lower value) of the same compound?
Answer: Its normalized growth is 0.95.

Question: What about the normalized growth (locus YOR265W, strain rbl2, stronger effect = lower value) of the same compound?
Answer: Its normalized growth is 0.993.

Question: And the normalized growth (locus YOR270C, strain vph1, stronger effect = lower value)?
Answer: The normalized growth was 0.962.

Question: What about the normalized growth (locus YOR290C, strain snf2, stronger effect = lower value) of the same compound?
Answer: The normalized growth was 0.994.

Question: What about the normalized growth (locus YPL051W, strain arl3, stronger effect = lower value) of the same compound?
Answer: Its normalized growth is 0.947.

Question: What about the normalized growth (locus YPL078C, strain atp4, stronger effect = lower value) of the same compound?
Answer: Its normalized growth is 0.979.

Question: What about the normalized growth (locus YPL106C, strain sse1, stronger effect = lower value) of the same compound?
Answer: Its normalized growth is 0.953.

Question: And the normalized growth (locus YPL240C, strain hsp82, stronger effect = lower value)?
Answer: Its normalized growth is 1.03.

Question: What about the normalized growth (locus YPL256C, strain CLN2, stronger effect = lower value) of the same compound?
Answer: Its normalized growth is 0.971.
